Reference: the supplement of paper PMC7411054
Counter-ions that a name gives are not always drawn.

How the values were obtained:
Experiment in all cases: phenotypically active (imaging signature differs from DMSO and reproducible) at any of 0.3-9 uM (binary (1 = active, 0 = inactive)); higher = active
Conditions in all cases: treatment time: 24 h
A549-ACTB-RAB5A = system: A549-ACTB-RAB5A
In short: (§1)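 Fifteen reporter lines derived from A549, HepG2 and WPMY1 cells by gene editing, carrying BFP for segmentation plus GFP and RFP/FusionRed markers, were exposed to 0.3, 1, 3 or 9 µM for 24 h in four wells each and imaged live. Live-cell features from each well were normalised to solvent control wells. A well set counted as deviating when ≥3 of 4 wells lay beyond the 95th percentile of control Euclidean distances, and as reproducible when the median replicate Pearson correlation exceeded the 95th percentile of non-replicates. Phenotypic activity was assigned only when both criteria were met.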

A549-CANX-COX4 = system: A549-CANX-COX4
In short: as §1

A549-GM130-SQSTM1 = system: A549-GM130-SQSTM1
In short: as §1

A549-TP53BP1-CLTA = system: A549-TP53BP1-CLTA
In short: as §1

A549-TUBA1B-RELA = system: A549-TUBA1B-RELA
In short: as §1

HepG2-ACTB-RAB5A = system: HepG2-ACTB-RAB5A
In short: as §1

HepG2-CANX-COX4 = system: HepG2-CANX-COX4
In short: as §1

HepG2-GM130-SQSTM1 = system: HepG2-GM130-SQSTM1
In short: as §1

HepG2-TP53BP1-CLTA = system: HepG2-TP53BP1-CLTA
In short: as §1

HepG2-TUBA1B-RELA = system: HepG2-TUBA1B-RELA
In short: as §1

WPMY1-ACTB-RAB5A = system: WPMY1-ACTB-RAB5A
In short: as §1

WPMY1-CANX-COX4 = system: WPMY1-CANX-COX4
In short: as §1

WPMY1-GM130-SQSTM1 = system: WPMY1-GM130-SQSTM1
In short: as §1

WPMY1-TP53BP1-CLTA = system: WPMY1-TP53BP1-CLTA
In short: as §1

WPMY1-TUBA1B-RELA = system: WPMY1-TUBA1B-RELA
In short: as §1

Measured: phenotypically active

COCCc1ccc(OCC(O)CNC(C)C)cc1 (stereo not given) [metoprolol]
inactive: A549-ACTB-RAB5A 0 | A549-CANX-COX4 0 | A549-GM130-SQSTM1 0 | A549-TP53BP1-CLTA 0 | A549-TUBA1B-RELA 0 | HepG2-ACTB-RAB5A 0 | HepG2-CANX-COX4 0 | HepG2-GM130-SQSTM1 0 | HepG2-TP53BP1-CLTA 0 | HepG2-TUBA1B-RELA 0 | WPMY1-ACTB-RAB5A 0 | WPMY1-CANX-COX4 0 | WPMY1-GM130-SQSTM1 0 | WPMY1-TP53BP1-CLTA 0 | WPMY1-TUBA1B-RELA 0

Cc1cc2cc(NS(=O)(=O)c3ccc(C#N)cc3)ccc2n(C)c1=O
inactive: A549-ACTB-RAB5A 0 | A549-CANX-COX4 0 | A549-GM130-SQSTM1 0 | A549-TP53BP1-CLTA 0 | A549-TUBA1B-RELA 0 | HepG2-ACTB-RAB5A 0 | HepG2-CANX-COX4 0 | HepG2-GM130-SQSTM1 0 | HepG2-TP53BP1-CLTA 0 | HepG2-TUBA1B-RELA 0 | WPMY1-ACTB-RAB5A 0 | WPMY1-CANX-COX4 0 | WPMY1-GM130-SQSTM1 0 | WPMY1-TP53BP1-CLTA 0 | WPMY1-TUBA1B-RELA 0

O=P(O)(O)C(O)(Cc1cccnc1)P(=O)(O)O [risedronate]
inactive: A549-ACTB-RAB5A 0 | A549-CANX-COX4 0 | A549-GM130-SQSTM1 0 | A549-TP53BP1-CLTA 0 | A549-TUBA1B-RELA 0 | HepG2-ACTB-RAB5A 0 | HepG2-CANX-COX4 0 | HepG2-GM130-SQSTM1 0 | HepG2-TP53BP1-CLTA 0 | HepG2-TUBA1B-RELA 0 | WPMY1-ACTB-RAB5A 0 | WPMY1-CANX-COX4 0 | WPMY1-GM130-SQSTM1 0 | WPMY1-TP53BP1-CLTA 0 | WPMY1-TUBA1B-RELA 0

Cc1nc(=O)c2c([nH]1)CCSC2
inactive: A549-ACTB-RAB5A 0 | A549-CANX-COX4 0 | A549-GM130-SQSTM1 0 | A549-TP53BP1-CLTA 0 | A549-TUBA1B-RELA 0 | HepG2-ACTB-RAB5A 0 | HepG2-CANX-COX4 0 | HepG2-GM130-SQSTM1 0 | HepG2-TP53BP1-CLTA 0 | HepG2-TUBA1B-RELA 0 | WPMY1-ACTB-RAB5A 0 | WPMY1-CANX-COX4 0 | WPMY1-GM130-SQSTM1 0 | WPMY1-TP53BP1-CLTA 0 | WPMY1-TUBA1B-RELA 0

CC1=C(CC(=O)O)c2cc(F)ccc2/C1=C\c1ccc(S(C)=O)cc1 (stereo not given) [sulindac]
inactive: A549-ACTB-RAB5A 0 | A549-CANX-COX4 0 | A549-GM130-SQSTM1 0 | A549-TP53BP1-CLTA 0 | A549-TUBA1B-RELA 0 | HepG2-ACTB-RAB5A 0 | HepG2-CANX-COX4 0 | HepG2-GM130-SQSTM1 0 | HepG2-TP53BP1-CLTA 0 | HepG2-TUBA1B-RELA 0 | WPMY1-ACTB-RAB5A 0 | WPMY1-CANX-COX4 0 | WPMY1-GM130-SQSTM1 0 | WPMY1-TP53BP1-CLTA 0 | WPMY1-TUBA1B-RELA 0

CN(N=O)C(=O)N[C@@H](C=O)[C@@H](O)[C@H](O)[C@H](O)CO.CN(N=O)C(=O)N[C@H]1C(O)O[C@H](CO)[C@@H](O)[C@@H]1O [streptozotocin]
inactive: A549-ACTB-RAB5A 0 | A549-CANX-COX4 0 | A549-GM130-SQSTM1 0 | A549-TP53BP1-CLTA 0 | A549-TUBA1B-RELA 0 | HepG2-ACTB-RAB5A 0 | HepG2-CANX-COX4 0 | HepG2-GM130-SQSTM1 0 | HepG2-TP53BP1-CLTA 0 | HepG2-TUBA1B-RELA 0 | WPMY1-ACTB-RAB5A 0 | WPMY1-CANX-COX4 0 | WPMY1-GM130-SQSTM1 0 | WPMY1-TP53BP1-CLTA 0 | WPMY1-TUBA1B-RELA 0

O=C(O)c1cc(=O)c(O)c(C(=O)O)o1 [Meconic acid]
inactive: A549-ACTB-RAB5A 0 | A549-CANX-COX4 0 | A549-GM130-SQSTM1 0 | A549-TP53BP1-CLTA 0 | A549-TUBA1B-RELA 0 | HepG2-ACTB-RAB5A 0 | HepG2-CANX-COX4 0 | HepG2-GM130-SQSTM1 0 | HepG2-TP53BP1-CLTA 0 | HepG2-TUBA1B-RELA 0 | WPMY1-ACTB-RAB5A 0 | WPMY1-CANX-COX4 0 | WPMY1-GM130-SQSTM1 0 | WPMY1-TP53BP1-CLTA 0 | WPMY1-TUBA1B-RELA 0

CN(C)C(=N)NC(=N)N [Metformin hydrochloride]
inactive: A549-ACTB-RAB5A 0 | A549-CANX-COX4 0 | A549-GM130-SQSTM1 0 | A549-TP53BP1-CLTA 0 | A549-TUBA1B-RELA 0 | HepG2-ACTB-RAB5A 0 | HepG2-CANX-COX4 0 | HepG2-GM130-SQSTM1 0 | HepG2-TP53BP1-CLTA 0 | HepG2-TUBA1B-RELA 0 | WPMY1-ACTB-RAB5A 0 | WPMY1-CANX-COX4 0 | WPMY1-GM130-SQSTM1 0 | WPMY1-TP53BP1-CLTA 0 | WPMY1-TUBA1B-RELA 0

COC(=O)c1c(-c2cc(OC)c(OC)c(OC)c2)c2ccnc(OCc3ncccn3)c2c(=O)n1Cc1ccnc(C)c1 [T 0156 hydrochloride]
inactive: A549-ACTB-RAB5A 0 | A549-CANX-COX4 0 | A549-GM130-SQSTM1 0 | A549-TP53BP1-CLTA 0 | A549-TUBA1B-RELA 0 | HepG2-ACTB-RAB5A 0 | HepG2-CANX-COX4 0 | HepG2-GM130-SQSTM1 0 | HepG2-TP53BP1-CLTA 0 | HepG2-TUBA1B-RELA 0 | WPMY1-ACTB-RAB5A 0 | WPMY1-CANX-COX4 0 | WPMY1-GM130-SQSTM1 0 | WPMY1-TP53BP1-CLTA 0 | WPMY1-TUBA1B-RELA 0

C[C@H]1[C@H](C)CC[C@]2(C(=O)O[C@@H]3O[C@H](CO[C@@H]4O[C@H](CO)[C@@H](O[C@@H]5O[C@@H](C)[C@H](O)[C@@H](O)[C@H]5O)[C@H](O)[C@H]4O)[C@@H](O)[C@H](O)[C@H]3O)CC[C@]3(C)C(=CC[C@@H]4[C@@]5(C)C[C@@H](O)[C@H](O)[C@@](C)(CO)[C@@H]5CC[C@]43C)[C@H]12 [Asiaticoside]
inactive: A549-ACTB-RAB5A 0 | A549-CANX-COX4 0 | A549-GM130-SQSTM1 0 | A549-TP53BP1-CLTA 0 | A549-TUBA1B-RELA 0 | HepG2-ACTB-RAB5A 0 | HepG2-CANX-COX4 0 | HepG2-GM130-SQSTM1 0 | HepG2-TP53BP1-CLTA 0 | HepG2-TUBA1B-RELA 0 | WPMY1-ACTB-RAB5A 0 | WPMY1-CANX-COX4 0 | WPMY1-GM130-SQSTM1 0 | WPMY1-TP53BP1-CLTA 0 | WPMY1-TUBA1B-RELA 0

Nc1cc(-c2ccncc2)c[nH]c1=O [amrinone]
inactive: A549-ACTB-RAB5A 0 | A549-CANX-COX4 0 | A549-GM130-SQSTM1 0 | A549-TP53BP1-CLTA 0 | A549-TUBA1B-RELA 0 | HepG2-ACTB-RAB5A 0 | HepG2-CANX-COX4 0 | HepG2-GM130-SQSTM1 0 | HepG2-TP53BP1-CLTA 0 | HepG2-TUBA1B-RELA 0 | WPMY1-ACTB-RAB5A 0 | WPMY1-CANX-COX4 0 | WPMY1-GM130-SQSTM1 0 | WPMY1-TP53BP1-CLTA 0 | WPMY1-TUBA1B-RELA 0

COCCOC(=O)C1=C(C)NC(C)=C(C(=O)OC(C)C)C1c1cccc([N+](=O)[O-])c1 (stereo not given) [nimodipine]
inactive: A549-ACTB-RAB5A 0 | A549-CANX-COX4 0 | A549-GM130-SQSTM1 0 | A549-TP53BP1-CLTA 0 | A549-TUBA1B-RELA 0 | HepG2-ACTB-RAB5A 0 | HepG2-CANX-COX4 0 | HepG2-GM130-SQSTM1 0 | HepG2-TP53BP1-CLTA 0 | HepG2-TUBA1B-RELA 0 | WPMY1-ACTB-RAB5A 0 | WPMY1-CANX-COX4 0 | WPMY1-GM130-SQSTM1 0 | WPMY1-TP53BP1-CLTA 0 | WPMY1-TUBA1B-RELA 0
